Screening data as filed in PubChem BioAssay.
EP2 modulator – EP2 receptor modulators, cAMP readout, primary screen, cell-based, HTRF cAMP, PGE2 stimulation; EP2-expressing cells, cAMP HTRF FRET, PGE2 co-stimulation; 260,000 compounds, 0.83% hits; induction, % at 25 µM; Prostaglandin E2 receptor EP2 subtype (Homo sapiens), P43116;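 active means compounds whose cAMP rise, as percent of the full-agonist control response, exceeds 60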;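 further: rat C6 glioma line stably carrying human EP2 under a CMV promoter; the protocol text gives 20 µM as final concentration; 100% = response of wells given 1 µM PGE2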
Cl transport mod – KCC2 cotransporter modulators, thallium flux, primary screen, cell-based, HEK293 KCC2, FluoZin-2 fluorescence, MLSMR; Solute carrier family 12 member 5 (Homo sapiens), Q9H2X9; KCC2 cells, thallium flux FluoZin-2 fluorescence; B-score of Tl+ flux slope (higher = more flux/activation; lower = inhibition) at 10 µM; 190,000 compounds, 2.2% hits; AID 1456, 2008;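 active means thallium flux slope and its plate-corrected score both differing from the plate sample mean at a set confidence after two filtering rounds, in either direction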;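 further: slope of fluorescence scaled to starting intensity during 10 to 20 s after thallium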
Target sequence (Q9H2X9 whole entry, looked up): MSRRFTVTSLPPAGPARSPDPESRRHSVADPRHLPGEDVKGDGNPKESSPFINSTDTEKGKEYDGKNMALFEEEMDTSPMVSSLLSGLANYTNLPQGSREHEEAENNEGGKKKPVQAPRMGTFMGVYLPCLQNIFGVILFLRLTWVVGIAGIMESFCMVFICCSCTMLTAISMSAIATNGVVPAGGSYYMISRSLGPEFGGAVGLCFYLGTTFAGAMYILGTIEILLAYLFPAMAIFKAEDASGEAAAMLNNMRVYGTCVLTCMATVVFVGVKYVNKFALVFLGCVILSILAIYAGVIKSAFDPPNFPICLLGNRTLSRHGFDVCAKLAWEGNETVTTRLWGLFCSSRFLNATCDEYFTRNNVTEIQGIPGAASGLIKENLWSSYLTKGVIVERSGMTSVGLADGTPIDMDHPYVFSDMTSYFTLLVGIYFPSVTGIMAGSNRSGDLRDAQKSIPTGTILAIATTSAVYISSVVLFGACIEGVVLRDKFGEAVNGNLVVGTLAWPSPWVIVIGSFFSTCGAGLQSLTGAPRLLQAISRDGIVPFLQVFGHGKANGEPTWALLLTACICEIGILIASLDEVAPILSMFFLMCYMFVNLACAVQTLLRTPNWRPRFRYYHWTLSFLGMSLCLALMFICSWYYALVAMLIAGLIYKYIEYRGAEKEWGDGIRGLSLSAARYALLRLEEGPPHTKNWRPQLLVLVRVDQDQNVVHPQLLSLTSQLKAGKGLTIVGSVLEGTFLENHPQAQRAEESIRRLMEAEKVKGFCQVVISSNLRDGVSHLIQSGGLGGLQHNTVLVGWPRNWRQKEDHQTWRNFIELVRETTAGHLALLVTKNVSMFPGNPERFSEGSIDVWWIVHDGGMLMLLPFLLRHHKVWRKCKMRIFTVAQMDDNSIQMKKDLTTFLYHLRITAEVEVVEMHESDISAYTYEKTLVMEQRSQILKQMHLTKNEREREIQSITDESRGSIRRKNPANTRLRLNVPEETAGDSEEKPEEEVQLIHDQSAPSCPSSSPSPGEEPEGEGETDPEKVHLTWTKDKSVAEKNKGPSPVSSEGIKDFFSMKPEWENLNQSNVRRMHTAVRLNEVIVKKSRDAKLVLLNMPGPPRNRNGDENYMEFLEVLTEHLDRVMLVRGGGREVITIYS
EP2 antag – human EP2 receptor antagonists, primary screen, TR-FRET cAMP, C6 glioma cells; Prostaglandin E2 receptor EP2 subtype (Homo sapiens), P43116; C6 glioma cells expressing human EP2; cells stimulated with saturating PGE2; inhibition, % at 25 µM; 260,000 compounds, 0.52% hits; AID 1422, 2008;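 active means percent inhibition above 40 after rounding to a whole number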;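 further: rat C6 glioma host cells with rolipram phosphodiesterase inhibitor present; the protocol text gives 20 µM as final concentration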
S1P3 antag – S1P3 receptor antagonists, primary screen, cell-based. Sphingosine 1-phosphate receptor 3 (Homo sapiens), Q99500. CHO S1P3 NFAT-BLA reporter, FRET fluorescence, antagonist mode. inhibition, % at 4.98 µM. 170,000 compounds, 0.27% hits. AID 485, 2006;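 active means inhibition above the plate cutoff, the mean inhibition of test wells on that plate plus 3 SD, cut at about 28% in these data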;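 further: cells challenged with S1P at its EC80 of 0.8 µM; blue over green emission ratio from cleaved BLA substrate after 4 h stimulation; 0% = S1P-stimulated wells and 100% = unstimulated DMSO-only wells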
* hit, by the source's call; i = inactive; · = not tested or not shown; ! = a repeat was not active. This is a sample that favours compounds with a hit; in the whole collection about 3.1% have one here.

SMILES	EP2 modulator	Cl transport mod	EP2 antag	S1P3 antag
COc1cc(OC)cc(C(=O)Nc2nc(-c3ccccc3)c(-c3ccccc3)o2)c1	7.5	9.96*	4.1	8.5
Cc1cc(C)c(S(=O)(=O)/N=C2/C=C(Sc3ncn[nH]3)C(=O)c3ccccc32)cc1C	-80.0	-0.567	104.4*	-10.7
O=C(CNC(=S)NC(=O)c1cccs1)c1ccccc1	-36.8	10.7*	12.3	-4.8
COc1ccc(/C=C\c2nc(O)c([N+](=O)[O-])c(=O)[nH]2)cc1OC	4.2	·	9.8	·
CCOc1ncccc1C(=O)Nc1ncc(C)s1	4.9	-1.93	3.3	5.0
O=C(O)CCC(=O)c1ccc2ccc3cccc4ccc1c2c34	-23.1	-4.35	53.2*!	-9.6
Cc1cc(C)c2nc(SCC(=O)NCCC3=CCCCC3)cc(C)c2c1	37.2	12.1*	9.4	7.2
CCOP(=O)(OCC)c1nc(-c2ccccc2Cl)oc1N1CCOCC1	5.5	-0.414	7.6	3.2
CC[n+]1c(/C=C2\Sc3ccccc3N2C)ccc2cccc(C)c21	-27.5	i	107.4*	25.3
CC(=O)c1ccc(NC(=S)N(CCCN(C)C)Cc2ccccc2)cc1	-10.2	-0.0322	128.2*	-5.5
COc1ccc2[nH]c(=O)c3c(c2c1)OC(C)(C)C=C3	29.1	-1.22	10.1	66.9*
CN1CC(c2ccccn2)C2(SC(=S)N(Cc3ccccc3)C2=O)C12C(=O)Nc1ccccc12 (configuration not stated)	24.5	-0.00773	6.9	·
CCOC(=O)C1CCN(C(=O)c2ccco2)CC1	-1.0	-0.36	9.6	69.2*
COc1ccc(C(=O)c2ccc(OC)c(Br)c2)cc1Br	36.4	0.88	8.1	-13.0
Oc1cc2ccccc2cc1-c1n[nH]c(=S)o1	5.1	2.2	5.7	11.6
CCn1c(COc2cccc(C)c2C)nnc1SCC(=O)N1C(C)CCCC1C (configuration not stated)	-36.2	·	4.1	·
CCCCOC(=O)CNc1n[nH]c(=S)[nH]c1=O	-31.7	·	113.7*	·
O=C(Nc1ccccc1)c1nnsc1S(=O)c1ccc(Cl)cc1 (configuration not stated)	-25.5	1.3	142.3*	·
O=C(NC(=S)Nc1cccc(C(F)(F)F)c1)c1csnn1	-33.3	59.5*	0.0	12.1
Cc1ccc2cc(CN(CCO)C(=S)Nc3ccccc3)c(=O)[nH]c2c1C	-48.7	·	3.2	·
CCc1nc2sc3c(c2c2nnc(SCC(=O)c4ccc5c(c4)OCCO5)n12)CCCC3	-0.1	·	9.2	·
O=C(Nc1ccc(NC(=O)C2CC2)nc1)c1ccccn1	-1.2	·	40.9*	·
Cc1cc(N)n2ncc(-c3ccccc3)c2n1	-10.0	-0.187	14.6	·
S=c1[nH]nc(-c2cc3c(s2)-c2ccccc2CC3)o1	-4.9	94.8*	15.4	·
CCOC(=O)c1cnc(SC)nc1Nc1cccc2ccccc12	61.6*	-0.806	6.3	·
SMILES	EP2 modulator	Cl transport mod	EP2 antag	S1P3 antag
CCN(CCCNC(=O)COc1cc(=O)n(C)c2ccccc12)c1ccccc1	-21.9	0.25	5.9	-0.7
COc1ccc(C)cc1NC(=O)c1ccccc1NS(=O)(=O)c1ccc(Cl)s1	-7.3	-3.59*	12.7	-0.3
CCOc1ccc2nc(NC(=O)Nc3ccccc3)sc2c1	-1.6	·	7.4	·
O=C(Oc1cccc2cccnc12)c1cc2ccccc2oc1=O	-18.0	·	11.7	·
Fc1ccc(NC(=S)NN=C2CCCCCC2)cc1	-7.1	21.7*	8.3	·
N#CC1=C(N)C(C#N)(C#N)C(c2cccnc2)C2CC(c3ccccc3)CC=C12 (configuration not stated)	22.5	-2.58*	8.5	·
COc1cccc2c1C(=N)c1c(O)c3c(c(O)c1C2=O)C[C@](O)(C(C)=O)C[C@@H]3O[C@@H]1C[C@H](N)[C@@H](O)[C@H](C)O1	-116.3	·	128.2*	·
Cc1cccc(N=C2NC(=O)/C(=C/C=C/c3ccco3)S2)c1C	-4.0	4.35*	9.6	-19.2
CCn1cc(C(=O)N2CCCC(c3nc(C)ncc3-c3ccncc3)C2)c(C)n1 (configuration not stated)	6.4	·	·	·
O=C(OCc1nc2ccccc2s1)c1cccc(S(=O)(=O)N2CCOCC2)c1	5.1	-5.1*	10.9	0.5
CCOC(=O)C1(C)C=C(Nc2ccc(OCC)cc2)C(=O)N1c1ccccc1 (configuration not stated)	19.0	-0.97	8.6	2.0
COc1ccccc1C1(O)CCCN(C(=O)c2cnn(-c3ccc(F)cc3)c2)C1 (configuration not stated)	-65.6	·	-0.7	·
CC1(C)Cc2c(sc3c2c(N)nc(=S)n3Cc2ccccc2)CO1	7.2	0.303	7.8	7.3
O=C(O)CCCCCCC1C(=O)NC(=O)N1CCC(O)C1CCCCC1 (configuration not stated)	106.2*	-1.82	8.6	2.0
C[N+](C)(C)CCC(=O)c1cccc2ccccc12	-11.0	·	106.3*	·
CCOCc1nnc(NC(=O)c2ccc(C)c(C)c2)s1	-4.5	·	15.6	·
COC(=O)n1c(=O)oc2ccccc21	-4.9	·	10.2	3.1
CCC(=O)N1CCN(c2ccccc2NC(=O)COc2cccc(C)c2)CC1	14.3	13.1*	2.4	11.3
O=C(Nc1ccc(Cl)cc1)N(CCCN1CCOCC1)Cc1cccs1	-10.5	1.03	7.4	·
COc1ccc(C)cc1NC(=O)N1CCCc2ccccc21	61.4*	-1.03	2.4	6.6
S=c1nc(-c2cc(Cl)ccc2Cl)[nH][nH]1	57.9	1.14	40.9*	-0.6
COc1ccc(-c2ocnc2C(=O)NC(C)c2ccncc2)cc1OC (configuration not stated)	-20.6	·	0.0	·
COC(=O)c1ccc(CSc2nnnn2Cc2ccccc2)cc1	-10.9	-1.4	3.1	3.1
Cc1cccc2cc(C#N)c(SCCN3CCCCC3)nc12	·	3.57*	7.5	-47.0
O=C(Cc1ccccc1)Nc1nc(=O)c2ccccc2s1	3.0	4.12*	8.3	·
SMILES	EP2 modulator	Cl transport mod	EP2 antag	S1P3 antag
Oc1oc(-c2cccc3ccccc23)nc1/C=N/c1nccs1	8.7	23.9*	6.6	-24.7
O=C1C2CCCN2C(c2ccc(F)cc2)N1c1cccc(Cl)c1 (configuration not stated)	21.4	·	6.8	-31.8
O=C(COc1ccc(S(=O)(=O)NC2CCCCC2)cc1Cl)N1CCCC1	-65.8	·	11.0	·
CC1(C)Cc2c(c(N3CCOCC3)nc3oc(C(=O)c4ccccc4)c(N)c23)CO1	6.2	·	14.7	·
Cc1c(Cl)cc(C(C)(C)C)c(O)c1Cc1c(C)c(Cl)cc(C(C)(C)C)c1O	5.0	·	47.3*	·
Cc1ccc(C)c2[nH]c(=O)c(CN(CCCO)C(=O)Nc3ccccc3)cc12	-10.4	·	11.7	·
CSc1nsc2nc(=O)c(/C=C3\C=Nc4ccccc43)c(N)n12	8.7	-3.13*	5.6	-8.0
c1ccc(-c2nc3nonc3c3nc4ccccc4n23)cc1	-5.3	-0.638	3.9	-2.1
CCOC(=O)c1c(CSC(=N)N)n(-c2ccc(C)cc2)c2cc(Br)c(OC(C)=O)cc12	-42.5	0.252	127.3*	·
Cc1nc(NCCNC(=O)c2ccco2)c2c(C)c(C)sc2n1	3.3	0.796	4.6	-21.5
